Reference: patent publication US5652105, “Substrate for detection of mammalian 5-C-DNA methyltransferase” (Health Research, Inc.)

Biological target: DNA 5-C-methyltransferase (murine, Friend erythroleukemia cells) (Mus musculus, UniProt P13864 P13864:1-1620)
Assay: same rate as unmethylated A
Details: protein: extract; tags: 0.3 M NaCl nuclear extract, 100,000 x g supernatant; single approx. 190 kDa species forming covalent complexes; homodimer, no analogous stem-loop; ssDNA; 5mC at 7

Sequence of DNA 5-C-methyltransferase (murine, Friend erythroleukemia cells) (P13864 whole entry, one chain of several): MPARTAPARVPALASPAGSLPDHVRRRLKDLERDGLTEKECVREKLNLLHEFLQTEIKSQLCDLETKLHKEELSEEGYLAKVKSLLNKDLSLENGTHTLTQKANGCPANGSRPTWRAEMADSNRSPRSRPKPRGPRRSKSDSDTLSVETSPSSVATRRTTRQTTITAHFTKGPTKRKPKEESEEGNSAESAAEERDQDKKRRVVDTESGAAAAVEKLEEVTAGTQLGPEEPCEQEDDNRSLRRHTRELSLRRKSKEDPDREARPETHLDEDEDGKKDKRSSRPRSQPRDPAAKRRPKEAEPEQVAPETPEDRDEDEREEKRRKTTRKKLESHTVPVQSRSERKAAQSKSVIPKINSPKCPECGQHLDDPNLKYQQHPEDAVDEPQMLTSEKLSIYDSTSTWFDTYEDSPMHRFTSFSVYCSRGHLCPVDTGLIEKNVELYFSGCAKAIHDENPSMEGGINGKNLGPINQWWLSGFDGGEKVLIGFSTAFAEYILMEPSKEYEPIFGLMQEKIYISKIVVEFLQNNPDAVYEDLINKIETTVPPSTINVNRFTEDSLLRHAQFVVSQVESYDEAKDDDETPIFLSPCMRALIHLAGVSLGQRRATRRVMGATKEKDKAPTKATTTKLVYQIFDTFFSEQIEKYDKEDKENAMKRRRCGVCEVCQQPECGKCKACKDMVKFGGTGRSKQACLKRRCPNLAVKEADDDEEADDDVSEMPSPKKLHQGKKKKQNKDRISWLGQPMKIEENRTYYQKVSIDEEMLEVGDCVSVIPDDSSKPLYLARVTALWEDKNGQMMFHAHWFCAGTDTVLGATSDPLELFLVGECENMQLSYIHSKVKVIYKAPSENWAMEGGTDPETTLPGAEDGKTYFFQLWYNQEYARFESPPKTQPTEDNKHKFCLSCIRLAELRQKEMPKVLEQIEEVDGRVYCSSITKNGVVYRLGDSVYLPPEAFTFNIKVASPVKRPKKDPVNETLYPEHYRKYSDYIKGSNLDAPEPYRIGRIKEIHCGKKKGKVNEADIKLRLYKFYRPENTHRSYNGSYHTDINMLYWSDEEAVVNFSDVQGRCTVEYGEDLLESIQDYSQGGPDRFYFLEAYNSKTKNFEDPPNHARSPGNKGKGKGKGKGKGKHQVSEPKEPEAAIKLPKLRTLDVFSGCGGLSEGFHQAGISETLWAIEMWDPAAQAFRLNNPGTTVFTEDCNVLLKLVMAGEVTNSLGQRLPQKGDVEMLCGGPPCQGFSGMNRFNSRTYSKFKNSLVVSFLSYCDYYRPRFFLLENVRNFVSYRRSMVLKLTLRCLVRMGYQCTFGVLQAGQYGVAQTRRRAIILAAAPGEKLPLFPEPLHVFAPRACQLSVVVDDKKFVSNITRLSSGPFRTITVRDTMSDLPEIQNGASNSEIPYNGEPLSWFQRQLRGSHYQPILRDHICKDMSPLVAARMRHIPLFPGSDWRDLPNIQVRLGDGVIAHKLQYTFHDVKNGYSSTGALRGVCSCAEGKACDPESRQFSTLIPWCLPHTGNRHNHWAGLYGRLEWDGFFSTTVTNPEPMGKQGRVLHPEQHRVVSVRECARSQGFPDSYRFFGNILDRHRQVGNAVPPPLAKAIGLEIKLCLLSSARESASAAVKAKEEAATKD

In the case of ATTGCGCTACTCGGATCCGGCCAT, the binding signal is reported as 1 relative to A.
